Only some compounds are listed: those with a hit (about 3.7% of all), similar ones and a draw of the others.
FadD28 FP inh = inhibitors of Mycobacterium tuberculosis FadD28 bisubstrate binding; FadD28 bisubstrate probe binding, fluorescence polarization; inhibition, % at 12.5 µM; 360,000 compounds, 0.22% hits; AID 588549; in the data active = inhibition above about 8.5%, passing the limit was not always enough; inconclusive = no clear call, values can overlap the other calls
GDH-TPI counter-1 = counter-screen for M. tuberculosis FBA inhibitors: GDH-TPI coupled enzymes | GDH-TPI coupled enzyme counterscreen, NADH absorbance | 360,000 compounds, 1.2% hits | AID 588335 | inhibition, % at 4.8 µM; in the data active = inhibition above about 30%;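 also: 0% = DMSO wells and 100% = wells lacking the enzyme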
Rv3671c protease = inhibitors of M. tuberculosis serine protease Rv3671c. inhibition, % at 5.96 µM. 320,000 compounds, 0.048% hits. P9WHR9; in the data active = inhibition above about 38%;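 also: extracellular domain of Rv3671c used as enzyme; 0% = enzyme with DMSO and 100% = no enzyme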
Target sequence (P9WHR9 whole entry, looked up, the tested form may be a part): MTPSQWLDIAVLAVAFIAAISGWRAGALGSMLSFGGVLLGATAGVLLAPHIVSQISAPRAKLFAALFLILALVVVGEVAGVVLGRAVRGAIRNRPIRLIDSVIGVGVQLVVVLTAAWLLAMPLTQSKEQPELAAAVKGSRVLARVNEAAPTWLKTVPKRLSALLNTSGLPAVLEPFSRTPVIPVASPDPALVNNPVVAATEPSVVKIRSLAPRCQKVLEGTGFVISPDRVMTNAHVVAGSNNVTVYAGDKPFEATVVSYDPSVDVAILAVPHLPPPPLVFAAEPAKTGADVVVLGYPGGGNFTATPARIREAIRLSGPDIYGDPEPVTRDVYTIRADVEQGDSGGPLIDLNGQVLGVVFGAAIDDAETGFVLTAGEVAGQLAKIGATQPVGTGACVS
FBA Mtb inh = inhibits M. tuberculosis FBA enzyme; purified M. tuberculosis FBA, fluorescence read-out; inhibition, % at 1 µM; 360,000 compounds, 2.3% hits; AID 588726;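 also: 0% = vehicle and 100% = reference inhibitor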
UGM FP inh = Mtb UDP-galactopyranose mutase inhibition | AID 504406 | inhibition, % at 10 µM | purified UGM, fluorescence polarization probe displacement | 320,000 compounds, 0.06% hits | P9WIQ1; in the data active = inhibition above about 10%, passing the limit was not always enough; inconclusive = no clear call, values can overlap the other calls
Mtb betalactam = beta-lactam sensitization of Mtb H37Rv | inhibition, % at 25 µM | M. tuberculosis H37Rv growth with meropenem, percent inhibition | 330,000 compounds, 0.27% hits | AID 434955; call rule not given here;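 also: growth measured after seven days incubation then overnight dye step; 0% = bacteria only wells and 100% = bacteria with antibiotic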
Mtb FBA inh conf = confirmation of M. tuberculosis fructose-bisphosphate aldolase inhibitors; shares compounds with FBA Mtb inh; purified M. tuberculosis FBA, fluorescence read-out; inhibition, % at 1 µM; 5,600 compounds, 78% hits;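 also: 0% = vehicle wells and 100% = reference inhibitor wells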
GDH-TPI counter-2 = counter-screen for M. tuberculosis FBA inhibitors: GDH-TPI coupled enzyme inhibition | GDH-TPI coupled enzyme counterscreen, fluorescence | 5,600 compounds, 81% hits | shares compounds with FBA Mtb inh | inhibition, % at 1 µM | AID 652141; in the data active = inhibition above about 10%
The depositor's hits bear a star. Rule as the data show it, unless noted: active = inhibition above about 27%; inactive = the rest.

How did CCCCNC(=O)C1(C)CCN1C(=O)c1ccc(OC)c(F)c1 (stereo unspecified) do in these assays?
FadD28 FP inh: -1; GDH-TPI counter-1: 15; FBA Mtb inh: 3

Results for CC1(C(=O)NCC2CC2)Cc2c(-c3cccc(C(F)(F)F)c3)ccnc2O1 (stereo unspecified) ?
FadD28 FP inh: 0; GDH-TPI counter-1: 2; FBA Mtb inh: 0

What do the screens show for `COCc1cccc(-c2csc(C(NC(C)=O)c3cccc(OC)c3)n2)c1` (stereo unspecified)?
FadD28 FP inh: -1; GDH-TPI counter-1: 9; FBA Mtb inh: 0

Results for COC(=O)c1ccc2c(c1)C(C)(C)C(/C=C/c1ccc(OC)c(OC)c1OC)=[N+]2C ?
FadD28 FP inh: -2; GDH-TPI counter-1: 5; Rv3671c protease: -465; FBA Mtb inh: 47*; UGM FP inh: -4; Mtb betalactam: -1; Mtb FBA inh conf: 78*; GDH-TPI counter-2: 57*

What do the screens show for `Cc1c(Cc2ccccc2)c(=O)oc2cc(OCc3ccc(C(=O)O)cc3)ccc12`?
FadD28 FP inh: -2; GDH-TPI counter-1: 10; Rv3671c protease: 1; FBA Mtb inh: 17; UGM FP inh: -8; Mtb betalactam: -3

Results for CCOC(=O)c1[nH]c2ccc(OC)cc2c1C(SCC(=O)O)c1ccc(C(F)(F)F)cc1 (stereo unspecified) ?
GDH-TPI counter-1: -1; Rv3671c protease: -1; FBA Mtb inh: 55*; UGM FP inh: -3; Mtb betalactam: -8; Mtb FBA inh conf: 132*; GDH-TPI counter-2: 85*

How did NC(=O)C1CCN(C(=O)CCC(=O)c2ccc(F)cc2)CC1 do in these assays?
FadD28 FP inh: -1; GDH-TPI counter-1: -3; Rv3671c protease: 1; FBA Mtb inh: 53*; UGM FP inh: -2; Mtb betalactam: 5; Mtb FBA inh conf: 136*; GDH-TPI counter-2: 128*

Results for CN(C)c1ccc(/C=N\NC(=O)CC#N)cc1 ?
FadD28 FP inh: -2; GDH-TPI counter-1: 35*; Rv3671c protease: 1; FBA Mtb inh: 30*; UGM FP inh: -1; Mtb betalactam: 2; Mtb FBA inh conf: 12; GDH-TPI counter-2: 3

How did Cc1c(C)c2ccc(O[C@@H]3O[C@H](CO)[C@H](O)[C@H](O)[C@H]3O)cc2oc1=O do in these assays?
FadD28 FP inh: 1; GDH-TPI counter-1: 10; FBA Mtb inh: 38*; UGM FP inh: 2; Mtb betalactam: 3; Mtb FBA inh conf: 53*; GDH-TPI counter-2: 42*

What do the screens show for `Cc1cccn2c(=O)c3cc(C(=O)NCCc4ccccc4)c(=N)n(Cc4ccco4)c3nc12`?
FadD28 FP inh: -2; GDH-TPI counter-1: -2; Rv3671c protease: -12; FBA Mtb inh: 30*; UGM FP inh: 6; Mtb betalactam: 89; Mtb FBA inh conf: active; GDH-TPI counter-2: active

How did CCN(CC)c1ccc(/C=N/NC(=O)c2c[nH]c3ccccc23)cc1 do in these assays?
FadD28 FP inh: 2; GDH-TPI counter-1: 30; Rv3671c protease: 25; FBA Mtb inh: 24; UGM FP inh: 1; Mtb betalactam: 3

Results for OC1c2c(F)cccc2N=C2CCCCN21 (stereo unspecified) ?
FadD28 FP inh: -1; GDH-TPI counter-1: -1; FBA Mtb inh: 38*; Mtb FBA inh conf: 176*; GDH-TPI counter-2: 162*

What do the screens show for `COCCNC(=O)C1(C)Cc2c(-c3ccc(N(C)C)cc3)ccnc2O1` (stereo unspecified)?
FadD28 FP inh: -2; GDH-TPI counter-1: 15; FBA Mtb inh: 32*; Mtb FBA inh conf: 128*; GDH-TPI counter-2: 104*

Results for CC1(C(=O)Nc2cnc3ccccc3c2)CCN1Cc1ccccc1OC(F)F (stereo unspecified) ?
FadD28 FP inh: -2; GDH-TPI counter-1: 14; FBA Mtb inh: -3

Results for C[C@H]1CN([C@@H](C)CO)S(=O)(=O)c2ccc(-c3ccccc3)cc2O[C@H]1CN(C)C(=O)C1CCC1 ?
FadD28 FP inh: -1; GDH-TPI counter-1: 5; FBA Mtb inh: -2

How did CCCS(=O)(=O)NC(=O)C1(C)CCCN(C(=O)c2ccc(OC)cc2)C1 (stereo unspecified) do in these assays?
FadD28 FP inh: -4; GDH-TPI counter-1: 0; FBA Mtb inh: -1

How did CN1CCN(S(=O)(=O)c2ccc(N3CCN(C(c4ccccc4)c4ccccc4)CC3)nc2)CC1 do in these assays?
FadD28 FP inh: -2; GDH-TPI counter-1: 4; Rv3671c protease: 4; FBA Mtb inh: 81*; UGM FP inh: -1; Mtb betalactam: 0; Mtb FBA inh conf: active; GDH-TPI counter-2: 173*

Results for O=C(O)CCc1nn2cc(-c3ccccc3)nc2[nH]c1=O ?
FadD28 FP inh: 0; GDH-TPI counter-1: 18; Rv3671c protease: -5; FBA Mtb inh: 45*; UGM FP inh: -1; Mtb betalactam: -9; Mtb FBA inh conf: 113*; GDH-TPI counter-2: 92*

What do the screens show for `COc1cc(CNC[C@H]2O[C@@H](n3cc(C)c(=O)[nH]c3=O)C[C@@H]2O)ccc1OCc1cccc(Cl)c1`?
FadD28 FP inh: -6; GDH-TPI counter-1: -2; FBA Mtb inh: -2

Results for Cc1[nH]c2ccc(F)cc2c(=O)c1SC(F)(F)C(F)C(F)(F)F (stereo unspecified) ?
FadD28 FP inh: -3; GDH-TPI counter-1: 0; Rv3671c protease: 1; FBA Mtb inh: 2; UGM FP inh: 1; Mtb betalactam: 1

What do the screens show for `Nc1ccn(C2OC(CO)C(O)C2F)c(=O)n1` (stereo unspecified)?
FadD28 FP inh: -2; FBA Mtb inh: 1

How did CCOc1ccc(NC(=O)CN2CCN(CC(=O)Nc3ccc4c(c3)OCCO4)CC2)cc1 do in these assays?
FadD28 FP inh: 0; GDH-TPI counter-1: 9; Rv3671c protease: 8; FBA Mtb inh: 4; UGM FP inh: -2; Mtb betalactam: -4

What do the screens show for `CC(C)NCC(O)Cn1c2c(c3ccccc31)CCc1c-2cnn1-c1ccccc1` (stereo unspecified)?
FadD28 FP inh: -4; GDH-TPI counter-1: 7; Rv3671c protease: -5; FBA Mtb inh: 33*; UGM FP inh: -2; Mtb betalactam: 100; Mtb FBA inh conf: 8; GDH-TPI counter-2: 0

How did Cc1ccc(-c2nc3ccc(C(=O)O)cc3nc2-c2ccc(C)cc2)cc1 do in these assays?
FadD28 FP inh: -14; GDH-TPI counter-1: 21; Rv3671c protease: 0; FBA Mtb inh: 10; UGM FP inh: 0; Mtb betalactam: 89

What do the screens show for `C[C@@H]1CCCCO[C@@H](CN(C)S(=O)(=O)c2cn(C)cn2)[C@@H](C)CN([C@H](C)CO)C(=O)c2cc(NC(=O)Nc3ccc(C(F)(F)F)cc3)ccc2O1`?
FadD28 FP inh: -6; GDH-TPI counter-1: -6; FBA Mtb inh: -5

How did Cc1ccc(C2Nc3ccccc3C(=O)N2Cc2ccco2)cc1 (stereo unspecified) do in these assays?
FadD28 FP inh: -1; GDH-TPI counter-1: 14; Rv3671c protease: -1; FBA Mtb inh: 43*; UGM FP inh: -1; Mtb betalactam: -2; Mtb FBA inh conf: 86*; GDH-TPI counter-2: 56*

What do the screens show for `CCN(CC)C(=O)CN1C(=O)c2cccc3cccc(c23)C1=O`?
FadD28 FP inh: -3; GDH-TPI counter-1: 6; Rv3671c protease: -8; FBA Mtb inh: 38*; UGM FP inh: 0; Mtb betalactam: -1; Mtb FBA inh conf: 130*; GDH-TPI counter-2: 88*

Source: PubChem BioAssay (several laboratories)
